Laboratory results published in publication PMC7862700, “An all-to-all approach to the identification of sequence-specific readers for epigenetic DNA modifications on cytosine”.

Key:
Assay in all cases: DAPPL (digital affinity profiling via proximity ligation, sequencing); 10 mM Tris-HCl pH 7.5, 50 mM NaCl, 1 mM DTT, 4% glycerol, room temperature, 30 min; GST-TFs on glutathione beads, 16-mer random dsDNA library, 0.1% formaldehyde crosslink after washing; high values mean tight binding
Conditions in all cases: protein: recombinant; tags: N-terminal GST; dsDNA, one strand shown
[1] = molecular target: T1, FLI1 (Homo sapiens, UniProt Q01543 1-452)
T1 sequence: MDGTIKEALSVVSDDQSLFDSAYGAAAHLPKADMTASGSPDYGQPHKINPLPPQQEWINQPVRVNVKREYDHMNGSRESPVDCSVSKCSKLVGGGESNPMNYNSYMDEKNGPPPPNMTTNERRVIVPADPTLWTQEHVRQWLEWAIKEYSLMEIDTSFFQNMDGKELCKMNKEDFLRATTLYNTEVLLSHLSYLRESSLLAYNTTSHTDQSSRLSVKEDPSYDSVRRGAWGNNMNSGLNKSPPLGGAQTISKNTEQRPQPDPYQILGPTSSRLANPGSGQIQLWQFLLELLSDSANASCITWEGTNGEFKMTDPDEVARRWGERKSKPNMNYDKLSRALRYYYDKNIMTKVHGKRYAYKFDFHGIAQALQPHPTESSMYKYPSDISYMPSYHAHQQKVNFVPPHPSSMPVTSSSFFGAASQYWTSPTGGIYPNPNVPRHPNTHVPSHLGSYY
Summary of the method: (§1)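 Human transcription factors fused to GST were expressed in yeast, captured on glutathione beads, given DNA barcodes and pooled with a GST-only negative control. Pools were incubated with 200 nmole of a 16-mer random double-stranded DNA library in Tris/NaCl/DTT/glycerol buffer at room temperature for 30 min. They were then washed, crosslinked with 0.1% formaldehyde, proximity-ligated (BsaI/T4 ligase, 1 h, 37 °C), PCR-amplified and sequenced on an Illumina NextSeq500. Binding signal is each 6-mer's read frequency for a factor divided by its frequency for the GST control.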

[2] = molecular target: T2, ELK1 (Homo sapiens, UniProt P19419 1-428)
T2 sequence: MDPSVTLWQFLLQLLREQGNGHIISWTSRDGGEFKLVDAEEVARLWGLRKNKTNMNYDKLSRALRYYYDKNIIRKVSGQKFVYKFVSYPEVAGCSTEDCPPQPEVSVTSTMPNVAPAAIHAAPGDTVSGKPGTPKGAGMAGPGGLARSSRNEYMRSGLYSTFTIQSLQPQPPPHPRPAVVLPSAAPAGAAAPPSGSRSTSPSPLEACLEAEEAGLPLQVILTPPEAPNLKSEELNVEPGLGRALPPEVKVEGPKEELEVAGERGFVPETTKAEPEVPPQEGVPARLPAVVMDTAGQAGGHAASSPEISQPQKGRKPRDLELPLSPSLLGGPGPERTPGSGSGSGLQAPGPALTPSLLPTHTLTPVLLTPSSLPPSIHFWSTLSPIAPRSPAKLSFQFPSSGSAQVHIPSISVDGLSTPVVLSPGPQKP
Summary of the method: as §1

[3] = molecular target: T3, GABPA (Homo sapiens, UniProt Q06546 1-454)
T3 sequence: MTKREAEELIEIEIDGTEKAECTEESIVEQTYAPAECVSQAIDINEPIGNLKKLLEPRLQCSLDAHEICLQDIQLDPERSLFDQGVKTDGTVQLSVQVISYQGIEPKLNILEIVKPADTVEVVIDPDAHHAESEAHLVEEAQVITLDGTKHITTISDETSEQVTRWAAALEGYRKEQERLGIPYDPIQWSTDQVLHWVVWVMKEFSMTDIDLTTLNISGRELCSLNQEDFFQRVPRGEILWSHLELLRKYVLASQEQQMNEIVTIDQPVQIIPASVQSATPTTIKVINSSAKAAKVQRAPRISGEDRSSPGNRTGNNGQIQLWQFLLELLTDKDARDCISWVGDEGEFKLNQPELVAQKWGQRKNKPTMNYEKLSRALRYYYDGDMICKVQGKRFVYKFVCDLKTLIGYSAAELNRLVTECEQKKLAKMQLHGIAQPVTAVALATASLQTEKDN
Summary of the method: as §1

[4] = molecular target: T4, ERG (Homo sapiens, UniProt P11308 1-479)
T4 sequence: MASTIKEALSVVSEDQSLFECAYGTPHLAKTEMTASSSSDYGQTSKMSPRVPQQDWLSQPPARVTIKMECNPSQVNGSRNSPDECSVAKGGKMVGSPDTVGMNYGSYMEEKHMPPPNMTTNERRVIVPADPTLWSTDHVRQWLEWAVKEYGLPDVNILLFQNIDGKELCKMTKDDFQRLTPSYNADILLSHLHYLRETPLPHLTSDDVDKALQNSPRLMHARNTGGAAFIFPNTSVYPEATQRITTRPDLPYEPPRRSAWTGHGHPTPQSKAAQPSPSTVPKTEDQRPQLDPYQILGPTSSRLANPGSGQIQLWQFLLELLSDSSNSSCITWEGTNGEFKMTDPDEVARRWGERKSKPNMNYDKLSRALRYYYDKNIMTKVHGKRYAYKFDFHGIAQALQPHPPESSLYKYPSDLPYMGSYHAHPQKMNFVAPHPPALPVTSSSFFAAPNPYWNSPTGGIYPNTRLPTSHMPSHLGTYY
Summary of the method: as §1

[5] = molecular target: ELF1 (Homo sapiens, UniProt P32519 1-619)
Sequence of ELF1 (P32519 whole entry): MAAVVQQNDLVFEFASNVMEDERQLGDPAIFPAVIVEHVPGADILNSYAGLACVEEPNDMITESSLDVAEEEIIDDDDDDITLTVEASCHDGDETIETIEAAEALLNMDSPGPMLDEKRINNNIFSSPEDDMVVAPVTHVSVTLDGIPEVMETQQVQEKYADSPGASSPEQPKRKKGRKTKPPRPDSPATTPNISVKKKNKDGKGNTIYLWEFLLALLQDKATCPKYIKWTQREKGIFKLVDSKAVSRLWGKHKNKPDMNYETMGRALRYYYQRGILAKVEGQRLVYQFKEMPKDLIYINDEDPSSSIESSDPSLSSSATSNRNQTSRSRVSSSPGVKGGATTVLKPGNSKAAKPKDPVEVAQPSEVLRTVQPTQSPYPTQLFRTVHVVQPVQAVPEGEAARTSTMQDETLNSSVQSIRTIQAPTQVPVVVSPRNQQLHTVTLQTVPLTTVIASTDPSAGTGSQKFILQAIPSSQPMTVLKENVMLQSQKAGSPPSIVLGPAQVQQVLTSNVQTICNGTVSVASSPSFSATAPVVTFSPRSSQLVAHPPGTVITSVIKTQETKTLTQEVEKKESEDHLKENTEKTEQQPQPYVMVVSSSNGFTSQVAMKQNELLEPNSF
Summary of the method: as §1

[6] = molecular target: T5, EHF (Homo sapiens, UniProt Q9NZC4 1-300)
T5 sequence: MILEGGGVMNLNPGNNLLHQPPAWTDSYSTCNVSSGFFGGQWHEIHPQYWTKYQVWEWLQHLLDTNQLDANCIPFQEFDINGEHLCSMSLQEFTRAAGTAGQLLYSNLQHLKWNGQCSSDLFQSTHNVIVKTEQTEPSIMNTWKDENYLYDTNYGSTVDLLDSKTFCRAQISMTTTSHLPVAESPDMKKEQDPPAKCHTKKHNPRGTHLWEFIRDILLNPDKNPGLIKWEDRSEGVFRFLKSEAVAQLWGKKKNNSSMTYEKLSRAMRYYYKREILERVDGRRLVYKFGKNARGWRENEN
Summary of the method: as §1

[7] = molecular target: SPI1 (Homo sapiens, UniProt P17947 1-270)
Summary of the method: as §1

[8] = molecular target: SPIB (Homo sapiens, UniProt Q01892 1-262)
Sequence of SPIB (Q01892 whole entry): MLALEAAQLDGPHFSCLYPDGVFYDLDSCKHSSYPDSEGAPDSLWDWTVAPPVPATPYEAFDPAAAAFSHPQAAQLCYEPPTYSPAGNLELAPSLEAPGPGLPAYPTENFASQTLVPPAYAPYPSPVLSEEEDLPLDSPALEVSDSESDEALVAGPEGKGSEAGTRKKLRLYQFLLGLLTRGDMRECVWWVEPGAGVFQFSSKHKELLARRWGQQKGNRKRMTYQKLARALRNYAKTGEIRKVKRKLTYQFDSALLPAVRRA
Summary of the method: as §1

[9] = molecular target: T6, ELK3 (Homo sapiens, UniProt P41970 1-407)
T6 sequence: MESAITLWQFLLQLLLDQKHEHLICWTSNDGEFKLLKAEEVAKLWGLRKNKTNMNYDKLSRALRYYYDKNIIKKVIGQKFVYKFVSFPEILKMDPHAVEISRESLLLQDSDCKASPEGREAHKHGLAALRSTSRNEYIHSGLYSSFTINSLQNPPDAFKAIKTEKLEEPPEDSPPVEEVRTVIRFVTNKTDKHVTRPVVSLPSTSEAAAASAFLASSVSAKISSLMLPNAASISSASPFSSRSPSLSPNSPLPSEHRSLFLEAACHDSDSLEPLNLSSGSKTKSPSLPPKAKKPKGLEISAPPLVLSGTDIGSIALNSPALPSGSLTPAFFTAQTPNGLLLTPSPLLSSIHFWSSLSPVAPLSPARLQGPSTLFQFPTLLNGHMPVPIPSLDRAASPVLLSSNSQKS
Summary of the method: as §1

[10] = molecular target: T7, FEV (Homo sapiens, UniProt Q99581 1-238)
T7 sequence: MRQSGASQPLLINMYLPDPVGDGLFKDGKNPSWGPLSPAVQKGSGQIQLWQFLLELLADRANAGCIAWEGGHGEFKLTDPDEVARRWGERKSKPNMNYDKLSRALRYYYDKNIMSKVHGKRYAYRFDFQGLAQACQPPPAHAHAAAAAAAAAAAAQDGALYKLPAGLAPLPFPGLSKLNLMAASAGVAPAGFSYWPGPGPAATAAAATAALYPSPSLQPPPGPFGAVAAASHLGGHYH
Summary of the method: as §1

[11] = molecular target: ETV5 (Homo sapiens, UniProt P41161 1-510)
Sequence of ETV5 (P41161 whole entry): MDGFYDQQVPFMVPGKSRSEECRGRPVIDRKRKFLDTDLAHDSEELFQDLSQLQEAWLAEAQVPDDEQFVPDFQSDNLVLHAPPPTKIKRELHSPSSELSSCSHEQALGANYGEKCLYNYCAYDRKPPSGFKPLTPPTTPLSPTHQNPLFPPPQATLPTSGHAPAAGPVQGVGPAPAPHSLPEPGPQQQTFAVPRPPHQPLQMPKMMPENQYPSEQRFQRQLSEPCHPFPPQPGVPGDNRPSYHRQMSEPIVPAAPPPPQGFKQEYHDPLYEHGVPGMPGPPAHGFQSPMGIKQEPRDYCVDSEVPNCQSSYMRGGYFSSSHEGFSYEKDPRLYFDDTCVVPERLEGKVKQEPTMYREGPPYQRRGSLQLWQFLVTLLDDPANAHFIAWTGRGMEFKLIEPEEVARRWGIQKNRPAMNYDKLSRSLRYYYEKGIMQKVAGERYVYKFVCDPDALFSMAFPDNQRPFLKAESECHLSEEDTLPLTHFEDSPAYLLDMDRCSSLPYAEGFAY
Summary of the method: as §1

[12] = molecular target: T8, SPIC (Homo sapiens, UniProt Q8N5J4 1-248)
T8 sequence: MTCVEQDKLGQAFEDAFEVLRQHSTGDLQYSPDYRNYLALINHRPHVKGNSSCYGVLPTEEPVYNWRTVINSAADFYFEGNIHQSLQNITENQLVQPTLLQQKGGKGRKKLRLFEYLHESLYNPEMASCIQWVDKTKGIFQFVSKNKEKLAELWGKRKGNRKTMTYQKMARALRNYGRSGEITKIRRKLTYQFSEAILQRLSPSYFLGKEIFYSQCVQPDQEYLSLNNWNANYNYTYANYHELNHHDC
Summary of the method: as §1

[13] = molecular target: ELF4 (Homo sapiens, UniProt Q99607 1-663)
Sequence of ELF4 (Q99607 whole entry): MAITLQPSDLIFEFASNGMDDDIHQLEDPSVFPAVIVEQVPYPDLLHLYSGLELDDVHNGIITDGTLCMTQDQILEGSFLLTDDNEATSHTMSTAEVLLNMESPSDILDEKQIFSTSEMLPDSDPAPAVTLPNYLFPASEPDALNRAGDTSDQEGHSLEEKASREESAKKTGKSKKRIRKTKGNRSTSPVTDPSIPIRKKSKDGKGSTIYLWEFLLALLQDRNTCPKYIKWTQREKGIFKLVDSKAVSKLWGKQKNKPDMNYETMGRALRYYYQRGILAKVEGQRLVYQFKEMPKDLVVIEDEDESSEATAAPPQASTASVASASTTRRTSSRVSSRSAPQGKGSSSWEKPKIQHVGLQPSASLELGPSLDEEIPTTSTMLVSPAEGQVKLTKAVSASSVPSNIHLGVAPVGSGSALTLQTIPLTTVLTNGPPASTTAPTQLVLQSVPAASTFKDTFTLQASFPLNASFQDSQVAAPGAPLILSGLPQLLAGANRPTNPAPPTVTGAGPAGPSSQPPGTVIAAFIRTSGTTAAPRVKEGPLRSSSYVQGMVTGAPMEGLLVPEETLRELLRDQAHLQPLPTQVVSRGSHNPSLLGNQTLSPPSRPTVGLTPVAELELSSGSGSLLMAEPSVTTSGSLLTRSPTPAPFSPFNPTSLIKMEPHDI
Summary of the method: as §1

[14] = molecular target: T9, ELK4 (Homo sapiens, UniProt P28324-2 1-405)
T9 sequence: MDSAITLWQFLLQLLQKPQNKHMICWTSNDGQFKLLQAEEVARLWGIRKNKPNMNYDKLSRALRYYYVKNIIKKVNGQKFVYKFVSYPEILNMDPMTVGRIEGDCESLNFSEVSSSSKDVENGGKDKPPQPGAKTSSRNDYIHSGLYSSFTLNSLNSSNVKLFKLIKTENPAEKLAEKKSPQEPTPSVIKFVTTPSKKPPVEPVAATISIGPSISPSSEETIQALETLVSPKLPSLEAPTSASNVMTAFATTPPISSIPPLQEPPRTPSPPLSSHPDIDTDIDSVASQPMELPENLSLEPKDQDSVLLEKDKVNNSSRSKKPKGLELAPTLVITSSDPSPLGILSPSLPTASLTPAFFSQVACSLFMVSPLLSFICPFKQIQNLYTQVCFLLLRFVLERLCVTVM
Summary of the method: as §1

[15] = molecular target: T10, ETV2 (Homo sapiens, UniProt O00321 1-342)
T10 sequence: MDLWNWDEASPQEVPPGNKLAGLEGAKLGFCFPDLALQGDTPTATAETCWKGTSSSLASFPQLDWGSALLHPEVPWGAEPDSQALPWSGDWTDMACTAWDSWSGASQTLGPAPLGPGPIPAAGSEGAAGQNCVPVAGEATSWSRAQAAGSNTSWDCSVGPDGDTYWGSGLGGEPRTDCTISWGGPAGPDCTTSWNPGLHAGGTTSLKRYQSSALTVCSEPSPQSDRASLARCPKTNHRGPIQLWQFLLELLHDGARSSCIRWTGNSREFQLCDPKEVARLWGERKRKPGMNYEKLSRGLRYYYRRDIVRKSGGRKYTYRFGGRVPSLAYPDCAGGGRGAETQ
Summary of the method: as §1

[16] = molecular target: T11, ELF3 (Homo sapiens, UniProt P78545 1-371)
T11 sequence: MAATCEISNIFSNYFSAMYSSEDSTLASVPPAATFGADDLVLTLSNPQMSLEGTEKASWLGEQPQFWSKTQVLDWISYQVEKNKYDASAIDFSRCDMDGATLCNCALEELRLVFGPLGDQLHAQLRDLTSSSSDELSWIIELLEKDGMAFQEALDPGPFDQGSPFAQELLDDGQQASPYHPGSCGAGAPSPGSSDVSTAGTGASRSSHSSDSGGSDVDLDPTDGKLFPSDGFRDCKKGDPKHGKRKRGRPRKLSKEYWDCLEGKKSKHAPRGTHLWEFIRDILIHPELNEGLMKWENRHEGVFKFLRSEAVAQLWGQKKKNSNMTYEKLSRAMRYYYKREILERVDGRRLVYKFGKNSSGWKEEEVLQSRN
Summary of the method: as §1

[17] = molecular target: ETV1 (Homo sapiens, UniProt P50549 1-477)
Sequence of ETV1 (P50549 whole entry): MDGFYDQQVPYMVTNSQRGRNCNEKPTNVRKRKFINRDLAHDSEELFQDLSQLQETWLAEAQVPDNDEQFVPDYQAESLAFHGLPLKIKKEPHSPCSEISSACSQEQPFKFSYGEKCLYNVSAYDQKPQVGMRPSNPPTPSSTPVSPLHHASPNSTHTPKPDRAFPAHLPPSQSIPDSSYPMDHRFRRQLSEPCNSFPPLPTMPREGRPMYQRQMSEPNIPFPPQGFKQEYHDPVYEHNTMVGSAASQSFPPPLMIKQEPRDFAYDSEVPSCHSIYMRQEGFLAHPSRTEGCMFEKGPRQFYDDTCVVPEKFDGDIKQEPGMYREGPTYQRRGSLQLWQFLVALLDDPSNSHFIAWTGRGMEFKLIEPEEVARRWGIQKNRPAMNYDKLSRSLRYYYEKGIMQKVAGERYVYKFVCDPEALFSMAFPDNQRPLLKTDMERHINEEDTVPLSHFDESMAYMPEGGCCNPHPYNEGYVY
Summary of the method: as §1

TACAAC
binding signal [1]: 1.16 fold enrichment (6-mer frequency, TF over GST control) | binding signal [2]: 1.17 fold enrichment (6-mer frequency, TF over GST control) | binding signal [3]: 1.16 fold enrichment (6-mer frequency, TF over GST control) | binding signal [4]: 1.14 fold enrichment (6-mer frequency, TF over GST control) | binding signal [5]: 1.16 fold enrichment (6-mer frequency, TF over GST control) | binding signal [6]: 1.14 fold enrichment (6-mer frequency, TF over GST control) | binding signal [7]: 1.08 fold enrichment (6-mer frequency, TF over GST control) | binding signal [8]: 1.18 fold enrichment (6-mer frequency, TF over GST control) | binding signal [9]: 1.23 fold enrichment (6-mer frequency, TF over GST control) | binding signal [10]: 1.17 fold enrichment (6-mer frequency, TF over GST control) | binding signal [11]: 1.13 fold enrichment (6-mer frequency, TF over GST control) | binding signal [12]: 1.22 fold enrichment (6-mer frequency, TF over GST control) | binding signal [13]: 1.11 fold enrichment (6-mer frequency, TF over GST control) | binding signal [14]: 1.07 fold enrichment (6-mer frequency, TF over GST control) | binding signal [15]: 1.09 fold enrichment (6-mer frequency, TF over GST control) | binding signal [16]: 1.02 fold enrichment (6-mer frequency, TF over GST control) | binding signal [17]: 1.13 fold enrichment (6-mer frequency, TF over GST control)

ATATGT
binding signal [1]: 1.09 fold enrichment (6-mer frequency, TF over GST control) | binding signal [2]: 1.08 fold enrichment (6-mer frequency, TF over GST control) | binding signal [3]: 1.16 fold enrichment (6-mer frequency, TF over GST control) | binding signal [4]: 1.1 fold enrichment (6-mer frequency, TF over GST control) | binding signal [5]: 1.2 fold enrichment (6-mer frequency, TF over GST control) | binding signal [6]: 1.13 fold enrichment (6-mer frequency, TF over GST control) | binding signal [7]: 1.09 fold enrichment (6-mer frequency, TF over GST control) | binding signal [8]: 1.18 fold enrichment (6-mer frequency, TF over GST control) | binding signal [9]: 1.14 fold enrichment (6-mer frequency, TF over GST control) | binding signal [10]: 1.11 fold enrichment (6-mer frequency, TF over GST control) | binding signal [11]: 1.1 fold enrichment (6-mer frequency, TF over GST control) | binding signal [12]: 1.18 fold enrichment (6-mer frequency, TF over GST control) | binding signal [13]: 1.14 fold enrichment (6-mer frequency, TF over GST control) | binding signal [14]: 1.21 fold enrichment (6-mer frequency, TF over GST control) | binding signal [15]: 1.04 fold enrichment (6-mer frequency, TF over GST control) | binding signal [16]: 1.14 fold enrichment (6-mer frequency, TF over GST control) | binding signal [17]: 1.12 fold enrichment (6-mer frequency, TF over GST control)
